Assay outcomes deposited in PubChem by The Scripps Research Institute Molecular Screening Center.
Hits are enriched below; roughly 1.1% of the tested compounds scored in any of these assays.
MOR-DOR inv ag = inverse agonists of human mu-delta opioid receptor heterodimerization; inhibition, % at 9.3 µM; cell-based MOR-DOR heterodimer luminescence, inverse agonism; 340,000 compounds, 0.21% hits; in the data active = inhibition above about 22%, passing the limit was not always enough;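 note: 0% = cells with DMSO and 100% = wells without cells with DMSO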
Target sequence (P35372 whole entry, looked up): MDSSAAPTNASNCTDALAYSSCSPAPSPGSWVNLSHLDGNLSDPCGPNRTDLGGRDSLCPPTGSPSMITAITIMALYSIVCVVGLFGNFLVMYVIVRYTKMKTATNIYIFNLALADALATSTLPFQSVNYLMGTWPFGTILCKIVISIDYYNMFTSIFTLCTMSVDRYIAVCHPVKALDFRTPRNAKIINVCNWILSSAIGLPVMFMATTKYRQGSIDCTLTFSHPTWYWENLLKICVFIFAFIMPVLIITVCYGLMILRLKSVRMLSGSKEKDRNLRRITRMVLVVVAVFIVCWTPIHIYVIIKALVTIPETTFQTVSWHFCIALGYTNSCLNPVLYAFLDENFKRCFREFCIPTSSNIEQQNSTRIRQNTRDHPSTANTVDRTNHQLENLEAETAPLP
Target sequence (P41143 whole entry, looked up): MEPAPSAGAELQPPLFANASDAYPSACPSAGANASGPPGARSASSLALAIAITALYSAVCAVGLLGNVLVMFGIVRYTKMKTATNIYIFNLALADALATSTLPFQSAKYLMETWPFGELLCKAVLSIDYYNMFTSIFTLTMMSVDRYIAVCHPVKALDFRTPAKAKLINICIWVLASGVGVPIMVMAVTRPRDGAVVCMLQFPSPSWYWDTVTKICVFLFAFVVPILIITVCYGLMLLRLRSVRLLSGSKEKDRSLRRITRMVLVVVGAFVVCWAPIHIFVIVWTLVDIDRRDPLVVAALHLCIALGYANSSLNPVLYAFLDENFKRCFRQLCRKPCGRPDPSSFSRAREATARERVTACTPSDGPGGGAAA
HTR5A ag = counter-screen for OPRM1-OPRD1 agonists: human HTR5A agonism | AID 504692 | HTR5A agonist assay, luminescence, cell-based | 340,000 compounds, 0.61% hits | activation, % at 9.3 µM; in the data active = activation mostly above about 9.5%, no sharp cut-off; inactive = mostly below about 7.6%;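 note: 0% = cells with vehicle only and 100% = reference agonist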
HTR5A inv ag = counter-screen for OPRM1-OPRD1 inverse agonists: human HTR5A inverse agonism. HTR5A cell line, luminescence. inhibition, % at 9.3 µM. 340,000 compounds, 0.083% hits. AID 504634; in the data active = inhibition mostly above about 23%, no sharp cut-off; inactive = mostly below about 18%;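 note: 0% = cells with DMSO and 100% = no-cell wells with DMSO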
MOR-DOR ag-1 = agonists of human mu-delta opioid receptor heterodimerization. 340,000 compounds, 0.3% hits. activation, % at 9.3 µM. P35372+P41143. AID 504326. cells, OPRM1-OPRD1 heterodimerization, luminescence;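 note: 0% = vehicle-treated cells and 100% = reference agonist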
MOR-DOR ag-2 = counter-screen for HTR5A agonists: OPRM1-OPRD1 heterodimerization agonism. shares compounds with HTR5A ag. U2OS counter-screen cells, complementation luminescence, 3 h. activation, % at 9.3 µM. 800 compounds, 13% hits. AID 504913
HTR5A ag confirm = confirmation of human HTR5A agonists; shares compounds with HTR5A ag; HTR5A agonist cell assay, luminescence; activation, % at 9.3 µM; 800 compounds, 17% hits; AID 504915; in the data active = activation above about 17%;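 note: 0% = cells with vehicle only and 100% = full reference agonist response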
Starred values were filed as active, the others as inactive; · = no result given. Cut-off read from the data, not from the text of the source, unless noted: active = activation above about 18%; inactive = the rest.

SMILES	MOR-DOR inv ag	HTR5A ag	HTR5A inv ag	MOR-DOR ag-1	MOR-DOR ag-2	HTR5A ag confirm
Cc1cc(C(=O)CCl)c(C)n1CCc1ccc(F)cc1	-16.4	7.1	3.0	3.3	·	·
O=C(CNC(=O)c1ccccc1F)N/N=C\C=C\c1ccccc1	13.9	0.6	12.4	-2.7	·	·
COc1ccc(CN2CCNC(=O)C2CC(=O)N(C)Cc2nonc2C)c(F)c1 (stereo unspecified)	10.2	2.6	21.3	-1.9	·	·
O=C(Cn1cc(CNC(=O)C2CCCCC2)nn1)Nc1cc(C(F)(F)F)ccc1Cl	5.2	20.3*	-0.2	-0.9	-4.5	-16.7
COc1cc(OC)c2c(-c3ccccc3)cc(=O)oc2c1C(CCN1CCCC(C)C1)c1ccc(N(C)C)cc1 (stereo unspecified)	8.5	-6.0	-8.7	-1.5	·	·
NC1=NN(c2c(Cl)cc(Cl)cc2Cl)C(=O)C1	5.4	2.5	-9.8	-1.1	·	·
O=C(Nc1nc(-c2cccs2)cs1)c1ccc(S(=O)(=O)N2CCCCC2)cc1	-0.9	19.2*	-53.6	0.2	-0.8	-7.1
CC(C)(C)C1CCC(=NNS(=O)(=O)c2ccc(Br)cc2)CC1 (stereo unspecified)	-0.8	20.6*	-73.0	0.1	6.8	4.4
O=C(Nc1ccc(N2CCN(Cc3ccccc3F)CC2)cc1)c1ccc([N+](=O)[O-])o1	-42.6	25.1*	-23.2	8.0	-1.8	-0.9
C=CCNC(=O)c1ccccc1NC(=O)C1CC(=O)N(C(C)C)C1 (stereo unspecified)	6.2	16.2*	-1.5	-1.2	-0.9	-0.2
Cc1ccc2oc(=O)n(CC(=O)N3CCOCC3)c2c1	17.6	-0.8	-17.9	-3.6	·	·
O=C(Nc1ccc(Nc2ccccc2)cc1)c1c(F)c(F)c(F)c(F)c1F	-23.8	16.0*	-7.2	4.8	10.6	3.5
CCCCCCCCCCOC(=O)Cn1c(COc2ccc(OC)cc2)[n+](C)c2ccccc21	-61.8	12.4*	-45.5	12.1	-2.5	-1.0
c1ccc2c(NCCc3c[nH]c4ccccc34)c3ccccc3nc2c1	-17.3	17.3*	-67.9	3.1	6.9	2.1
CCCc1cc(=O)[nH]c(SCC(=O)Nc2ccc(OC)c(S(=O)(=O)N3CCCCC3)c2)n1	6.7	-2.8	7.0	-1.6	·	·
CCOC(=O)C(C)N1N=C(/C=C/c2ccc(C)cc2)CCC1=O (stereo unspecified)	8.1	21.1*	-53.5	-1.5	0.8	3.5
O=C(CSc1ncn[nH]1)Nc1ncc(C(F)(F)F)cc1Cl	2.6	1.9	-4.9	-0.5	·	·
Cc1cc(Cl)ccc1NC(=S)N1CCN(Cc2ccc3c(c2)OCO3)CC1	-29.4	-1.7	39.3	5.0	·	·
CCn1nc(C)c(/C=N/NC(=O)c2ccoc2C)c1C	-6.3	18.1*	-53.3	1.1	5.7	11.8
Cc1ccnc(NC(=O)c2cccc3ccccc23)c1	13.4	17.4*	-42.0	-2.6	0.0	-0.3
CC(OC(=O)c1ccccn1)C(=O)Nc1ccc(C(F)(F)F)cc1 (stereo unspecified)	8.7	2.3	-5.7	-2.2	·	·
CCOC(=O)N1CCC(NC(=O)CCC(=O)N2CCOc3ccc(C)cc32)CC1	-5.1	1.5	0.5	0.8	·	·
Cc1nccn1C(c1ccccc1)c1ccccc1	-17.3	4.0	-10.4	3.5	·	·
Cc1ccc(S(=O)(=O)NC(=NC2CCCCC2)c2ccc(Cl)cc2)cc1	-10.6	14.4*	-42.8	1.3	2.1	3.7
COc1ccc(C(=O)NCc2c(C)nn(Cc3ccccc3)c2C)cc1S(=O)(=O)N1CCOCC1	12.5	16.6*	-42.2	-3.1	0.5	-0.3
SMILES	MOR-DOR inv ag	HTR5A ag	HTR5A inv ag	MOR-DOR ag-1	MOR-DOR ag-2	HTR5A ag confirm
CCN(CC)c1c(-c2ccccc2)c2cc(C)ccc2[nH]c1=O	-12.0	26.6*	-68.5	2.2	4.8	2.0
COc1ccc(C(=O)NC2CCCCCC2)cc1S(=O)(=O)N1CCCC1	11.5	-4.3	10.7	-2.4	·	·
Cc1ccccc1NC(=O)C(=O)NCCc1c[nH]c2ccccc12	-16.4	34.7*	-190.0	3.0	2.2	61.0*
CCN(C[C@H]1N[C@@](CC)(C(=O)OC)[C@H]2C(=O)N(C)C(=O)[C@@H]12)C(=O)Nc1ccccc1	20.1	-1.1	3.9	-4.3	·	·
C[C@H]1CN(S(=O)C(C)(C)C)[C@H](CCO)/C1=C\c1ccccc1 (stereo partly specified)	6.1	-3.4	11.5	-1.3	·	·
O=C(c1ccccc1F)N(Cc1ccccc1)C1CCS(=O)(=O)C1 (stereo unspecified)	-7.0	-1.9	1.5	1.2	·	·
COc1cccc(/C=C(/C(=O)OCC(=O)NC2CCCCCCC2)c2ccccc2)c1	-16.8	1.8	-4.6	3.3	·	·
Cc1cccc(C(=O)NNC(=O)c2ccccc2C)c1	-14.0	1.7	14.6	1.9	·	·
C=CCn1c(SCC(=O)NC(=O)NCc2ccco2)nc2sc(C)c(C)c2c1=O	-83.5	16.7*	-43.7	14.2	-2.8	-5.2
CCC(CC)CN1CCN=C1N(C)C	1.4	-0.2	-13.3	-0.3	·	·
Cn1cc(C(=O)NCC2COc3ccccc3O2)c(=O)c2cc(S(=O)(=O)N3CCCCC3)ccc21 (stereo unspecified)	-5.8	48.8*	-113.4	1.0	2.8	10.3
COc1ccc(C2C(C(=O)c3ccc(C)o3)=C(O)C(=O)N2Cc2cccnc2)cc1 (stereo unspecified)	14.3	14.6*	5.5	-2.3	181.9*	3.8
O=C(CCSc1ccc(Cl)cc1)NN=C1CCCCCC1	17.5	6.6	-17.7	-3.5	·	·
O=C(CCN1C(=O)/C(=C\c2cccc(Br)c2)SC1=S)N1CCOCC1	4.9	3.6	-0.6	-0.9	·	·
Cc1cc(C)nc(SCC(=O)N/N=C\c2sccc2C)n1	1.4	22.1*	-48.4	-0.2	2.1	22.0*
COc1cc(C(=O)O)ccc1OCc1ccncc1	9.8	15.9*	-1.2	-1.8	-0.4	0.0
Cc1ccc(NC(=S)NCc2ccc(F)cc2)cc1	0.6	7.4	-19.2	-0.1	·	·
COc1ccc(OCCC(=O)Nc2cc3c(cc2C(=O)O)OCCCO3)cc1	2.3	15.4*	-72.2	-0.4	-1.1	-0.9
O=C(Nc1ccccc1C(=O)O)c1ccc2ccccc2n1	12.6	25.7*	-66.3	-2.5	51.8*	2.5
COc1ccc2c(Cl)c(-c3nnc(SCC(N)=O)n3C)sc2c1	-1.1	-2.0	5.0	0.2	·	·
NS(=O)(=O)c1ccc(CCNC(=O)C2(S(=O)(=O)c3ccc(Cl)cc3)CC2)cc1	8.5	3.1	-11.6	-1.9	·	·
COCCN(Cc1nc2ccccc2c(=O)[nH]1)C(=O)COc1ccccc1-c1ccccc1	-3.7	-0.1	-14.0	0.6	·	·
CCn1c(=O)n(CC)c2cc(N3CCCC3)c(NC(=O)c3ccc(C)c([N+](=O)[O-])c3)cc21	1.2	3.1	-0.6	-0.2	·	·
CCOC(=O)N1CCN(C(=O)CCC(=O)N2CCOc3ccc(C)cc32)CC1	8.2	20.9*	-50.7	-1.7	4.5	-2.3
O=C(CCNS(=O)(=O)c1ccccc1C(F)(F)F)NCCCSc1ccccc1	1.3	-1.0	-14.1	-0.2	·	·
